From the supplement of paper PMC6522484
± gives the standard deviation of the averaged measurements.

Tests used:
DLD1 [1] = assay: cell viability (CellTiter-Glo) relative to plate median (fraction of plate median); higher = more viable cells; settings: 5 µM; treatment time 24 h; reporter: 7TFP
Outline: (§1)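 Colorectal cancer cell lines stably carrying lentiviral TCF/Wnt firefly luciferase reporters (7TFP or TCF4/Wnt) were plated in 384-well plates and, 24 h later, given library compounds at a final 5 µM for 24 h. Firefly luciferase or CellTiterGlo luminescence was read on parallel plates with a Tecan F500 reader. Each well's signal was normalised to the plate median in webcellHTS2 (additive, without log transformation). Values are the mean of two independent replicates.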

HCT116 = assay: as above; settings: 5 µM; treatment time 24 h; reporter: TCF4/Wnt
Outline: as §1

SW480 [2] = assay: as above; settings: 5 µM; treatment time 24 h; reporter: 7TFP
Outline: as §1

DLD1 [3] = assay: TCF/Wnt firefly luciferase reporter signal relative to plate median (fraction of plate median); higher = higher Wnt reporter signal; settings: 5 µM; treatment time 24 h; reporter: 7TFP
Outline: as §1

SW480 [4] = assay: as above; settings: 5 µM; treatment time 24 h; reporter: 7TFP
Outline: as §1

Row | Compound | cell viability (DLD1 [1]) | cell viability (HCT116) | cell viability (SW480 [2]) | TCF/Wnt firefly luciferase reporter signal (DLD1 [3]) | TCF/Wnt firefly luciferase reporter signal (SW480 [4])
1 | CC(C)OC(=O)C(C)(C)Oc1ccc(C(=O)c2ccc(Cl)cc2)cc1 | 1.08 ± 0.071 | 1.045 ± 0.0071 | 1.04 | 0.917 ± 0.14 | 0.939 ± 0.015
2 | Cc1cc(O)c(C=O)c(O)c1C(=O)O | 0.939 ± 0.14 | 0.939 ± 0.064 | 0.957 ± 0.035 | 1.09 ± 0.14 | 0.9475 ± 0.0035
3 | CC[C@H]1OC(=O)[C@H](C)[C@@H](O[C@H]2C[C@@](C)(OC)[C@@H](O)[C@H](C)O2)[C@H](C)[C@@H](O[C@@H]2O[C@H](C)C[C@H](N(C)C)[C@H]2O)[C@](C)(O)C[C@@H](C)CN(C)[C@H](C)[C@@H](O)[C@]1(C)O | 1.065 ± 0.0071 | 0.8915 ± 0.0035 | 1.01 ± 0.049 | 0.97 ± 0.1 | 1.04 ± 0.12
4 | c1ccc2c(CC3=NCCN3)cccc2c1 | 1.11 ± 0.035 | 1.09 ± 0.028 | 1.09 ± 0.035 | 1.07 ± 0.12 | 0.984 ± 0.11
5 | CC(=O)Nc1cccc(O)c1 | 0.933 ± 0.17 | 1.1 ± 0.028 | 1.03 ± 0.021 | 0.949 ± 0.14 | 0.939 ± 0.13
6 | N=C(N)NS(=O)(=O)c1ccc(N)cc1 | 0.943 ± 0.044 | 0.892 ± 0.057 | 0.981 ± 0.027 | 0.962 ± 0.033 | 0.986 ± 0.048
7 | O=C1OC(=O)[C@H]2[C@@H]1[C@@H]1CC[C@H]2O1 | 0.9975 ± 0.0035 | 0.867 ± 0.079 | 0.949 ± 0.0085 | 1.06 ± 0.13 | 0.892 ± 0.02
8 | CCOc1ccc2c(c1)C(C)=CC(C)(C)N2 | 1 ± 0.071 | 0.91 ± 0.09 | 1.01 ± 0.035 | 0.775 ± 0.12 | 0.899 ± 0.056
9 | CC1(C)C(=O)C=CC2(C)C1C=CC1(C)C2CCC2(C)C(c3ccoc3)OC(=O)C3OC312 (stereo not given) | 1.07 ± 0.042 | 1.1 ± 0.13 | 1.05 | 1.01 ± 0.1 | 0.964 ± 0.094
10 | CO[C@@]1(NC(=O)Cc2cccs2)C(=O)N2C(C(=O)O)=C(COC(N)=O)CS[C@@H]21 | 1.06 ± 0.078 | 1.08 ± 0.2 | 0.968 ± 0.023 | 1.07 ± 0.11 | 0.887 ± 0.021
11 | CCCCc1nc(Cl)c(CO)n1Cc1ccc(-c2ccccc2-c2nnn[nH]2)cc1 | 0.909 ± 0.09 | 0.921 ± 0.052 | 1.02 ± 0.045 | 1.08 ± 0.25 | 0.715 ± 0.37
12 | COc1c2occc2c(OC)c2c(=O)cc(C)oc12 | 0.99 ± 0.057 | 0.969 ± 0.14 | 0.989 ± 0.016 | 1.2 ± 0.099 | 1.12 ± 0.042
13 | NC(=O)c1ncn([C@@H]2O[C@H](CO)[C@@H](O)[C@H]2O)n1 | 1.12 ± 0.035 | 1.04 ± 0.064 | 1.01 ± 0.021 | 1.22 ± 0.23 | 0.986 ± 0.09
14 | C=C1[C@@H]([C@@]2(C)C=CC(=O)C(C)(C)[C@@H]2CC(=O)OC)CC[C@@]2(C)[C@H](c3ccoc3)OC(=O)[C@H]3O[C@]132 | 0.94 ± 0.021 | 1.01 ± 0.039 | 1.02 ± 0.021 | 0.978 ± 0.19 | 0.996 ± 0.048
15 | CCN(CC)CCNC(=O)c1ccc(N)cc1 | 1 ± 0.083 | 0.988 ± 0.06 | 1.02 ± 0.055 | 1.045 ± 0.0071 | 1.08 ± 0.099
16 | O=C(O)C1=CC(=C(c2ccc(O)c(C(=O)O)c2)c2ccc(O)c(C(=O)O)c2)C=CC1=O | 1.03 ± 0.14 | 1.03 ± 0.028 | 1.06 ± 0.05 | 0.996 ± 0.09 | 1.01 ± 0.049
17 | COC(=O)c1c(C)c2c(c(C)c1O)OC(=O)c1c(C)c(Cl)c(O)c(Cl)c1O2 | 0.994 ± 0.037 | 0.865 ± 0.016 | 0.9555 ± 0.0078 | 0.895 ± 0.083 | 0.933 ± 0.057

Row | Compound | cell viability (DLD1 [1]) | cell viability (HCT116) | cell viability (SW480 [2]) | TCF/Wnt firefly luciferase reporter signal (DLD1 [3]) | TCF/Wnt firefly luciferase reporter signal (SW480 [4])
18 | CC(C)(C)CC(C)(C)c1ccc(OCCOCC[N+](C)(C)Cc2ccccc2)cc1 | 1.07 ± 0.028 | 0.99 ± 0.071 | 1.05 ± 0.021 | 0.983 ± 0.081 | 0.897 ± 0.017
19 | CCN(CC)CCNC(=O)c1ccc(NC(C)=O)cc1 | 1.01 ± 0.075 | 1.05 ± 0.071 | 1.06 ± 0.035 | 1.08 ± 0.028 | 1.14 ± 0.014
20 | Oc1cc2c(cc1O)C(c1ccccc1)CNCC2 (stereo not given) | 0.981 ± 0.019 | 0.944 ± 0.05 | 0.934 ± 0.025 | 1.08 ± 0.05 | 1.05 ± 0.064
21 | CC(C)NCC(O)c1cc(O)cc(O)c1 (stereo not given) | 0.999 ± 0.03 | 0.954 ± 0.06 | 0.976 ± 0.048 | 0.914 ± 0.11 | 0.987 ± 0.018
22 | COc1ccc(NS(=O)(=O)c2ccc(N)cc2)nn1 | 0.99 ± 0.057 | 1.09 ± 0.042 | 1.02 ± 0.032 | 1.12 ± 0.19 | 0.914 ± 0.14
23 | CC1NC(=O)CNC1=O (stereo not given) [cyclo(alanylglycyl)] | 0.883 ± 0.05 | 0.918 ± 0.051 | 0.925 ± 0.054 | 0.947 ± 0.012 | 1 ± 0.1
24 | O=C(O)c1cc(O)c(O)c(O)c1 | 0.906 ± 0.059 | 0.955 ± 0.093 | 1 ± 0.08 | 1.11 ± 0.17 | 1.03 ± 0.17
25 | Nc1ccc(C(=O)O)c(O)c1 | 1.01 ± 0.021 | 1.06 ± 0.11 | 0.989 ± 0.013 | 1.04 ± 0.057 | 1.06 ± 0.1
26 | NC(=O)c1ccc([N+](=O)[O-])cc1Cl | 1.02 ± 0.047 | 1.1 ± 0.057 | 1 ± 0.014 | 0.894 ± 0.19 | 0.967 ± 0.075
27 | COc1ccc2c(c1)CC[C@@H]1[C@@H]2CC[C@]2(C)[C@@H](O)CC[C@@H]12 | 0.928 ± 0.093 | 0.953 ± 0.15 | 1 ± 0.064 | 0.885 ± 0.18 | 0.969 ± 0.16
28 | CCCCCCCCCCCCCCC(C(=O)O)C(O)(CC(=O)OC)C(=O)O (stereo not given) | 0.955 ± 0.05 | 0.878 ± 0.017 | 0.9505 ± 0.0064 | 0.979 ± 0.086 | 0.947 ± 0.028
29 | CC(CN(C)C)CN1c2ccccc2CCc2ccccc21 (stereo not given) | 1 ± 0.021 | 0.929 ± 0.055 | 1.05 ± 0.086 | 0.93 ± 0.097 | 1.13 ± 0.099
30 | Cn1c(=O)[nH]c2ncn(C)c2c1=O | 0.987 ± 0.13 | 1.04 ± 0.021 | 1.02 | 1.05 ± 0.13 | 1.02 ± 0.072
31 | CC1=C(CCC(=O)O)c2cc3nc(cc4[nH]c(cc5[nH]c(cc1n2)c(C)c5C(C)O)c(C)c4C(C)O)C(C)=C3CCC(=O)O (stereo not given) | 1.01 ± 0.015 | 0.909 ± 0.11 | 0.964 ± 0.0099 | 1.01 ± 0.13 | 1.02 ± 0.16
32 | CCCCCC[C@H]1CC[C@@](O)([C@@](C)(O)C(=O)N[C@@H]2C(=O)N3NCCC[C@@H]3C(=O)N(O)[C@@H](COC)C(=O)NCC(=O)N3NCCC[C@H]3C(=O)N(O)[C@H](C)C(=O)O[C@H]2C)OC1C (stereo not given in full) [Diperamycin] | 1.15 ± 0.099 | 1.23 ± 0.035 | 1.11 ± 0.099 | 1.06 ± 0.11 | 0.926 ± 0.0014
33 | Clc1ccc(CSC(Cn2ccnc2)c2ccc(Cl)cc2Cl)cc1 (stereo not given) | 1.01 ± 0.015 | 0.932 ± 0.14 | 0.954 ± 0.11 | 0.88 ± 0.035 | 0.952 ± 0.036
34 | CO[C@@H]1[C@H](O)[C@@H](C)O[C@@H](OC[C@H]2[C@@H]3O[C@H]3/C=C/C(=O)[C@@](C)(O)C[C@H](C)[C@H](O[C@@H]3O[C@H](C)C[C@H](OC)[C@H]3O)[C@@H](C)/C=C/C(=O)O[C@@H]2C)[C@@H]1OC [Chalcomycin] | 1.04 ± 0.083 | 1.1 ± 0.071 | 1.01 ± 0.048 | 0.869 ± 0.094 | 0.965 ± 0.034
